Test results published in PubChem BioAssay (EPA / NIEHS).
Active and inactive are the calls of the source. Rule for the calls: active = hit-call score of the fitted dose curve at least 0.9, where 1 is the maximum; inactive = score below 0.9.

Tests used:
[1] = read-out: Plasminogen activator inhibitor-1 (PAI1), SERPINE1 (gene 5054); assay: BSK_hDFCGF_PAI1: BioMAP Diversity Plus: hDFCGF Assay for Plasminogen activator inhibitor-1 (PAI1) Biomarker Activity (AID 2283066); conditions: primary human foreskin fibroblasts; actives raise or lower the signal
Method in brief: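 PAI-1 levels, determined by ELISA, served as the endpoint in human foreskin fibroblast cultures exposed to compound for 24 h, with DMSO as baseline.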

[2] = read-out: Interferon-gamma inducible Protein 10 (IP10), CXCL10 (gene 3627); assay: BSK_KF3CT_IP10: BioMAP Diversity Plus: KF3CT Assay for Interferon-gamma inducible Protein 10 (IP10) Biomarker Activity (AID 2283068); conditions: primary human keratinocytes with fibroblasts; actives raise or lower the signal
Method in brief: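 In a primary skin co-culture of keratinocytes and fibroblasts, IP-10 is quantified by ELISA at 24 h after dosing. SRB staining of parallel wells monitors overt toxicity. Curves are fitted both directions against DMSO.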

[3] = BSK_KF3CT_SRB: Viability Assessment in the BioMAP Diversity Plus: KF3CT Assay (AID 2283069); conditions: primary human keratinocytes with fibroblasts;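 note: total protein by sulforhodamine B staining as a cytotoxicity measure; fitted for both signal gain and loss against DMSO baseline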
Method in brief: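 Human keratinocyte and foreskin fibroblast co-culture exposed to chemical for 24 h. Total protein measured in parallel cultures by 0.1% sulforhodamine B staining after 10% TCA fixation, read at 560 nm; bidirectional fit relative to DMSO.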

[4] = read-out: Interleukin-1 alpha (IL1a), IL1A (gene 3552); assay: BSK_KF3CT_IL1a: BioMAP Diversity Plus: KF3CT Assay for Interleukin-1 alpha (IL1a) Biomarker Activity (AID 2283070); conditions: primary human keratinocytes with fibroblasts; actives raise or lower the signal
Method in brief: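 Primary human keratinocyte plus foreskin fibroblast co-culture, dosed and measured at 24 h in 96-well plates. IL-1a level quantified by ELISA; bidirectional fit relative to DMSO.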

[5] = read-out: TIMP metallopeptidase inhibitor 2 (TIMP2), TIMP2 (gene 7077); assay: BSK_KF3CT_TIMP2: BioMAP Diversity Plus: KF3CT Assay for TIMP metallopeptidase inhibitor 2 (TIMP2) Biomarker Activity (AID 2283071); conditions: primary human keratinocytes with fibroblasts; actives raise or lower the signal
Method in brief: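 Keratinocyte–fibroblast co-culture, 24 h exposure; TIMP-2 ELISA, DMSO-normalised bidirectional fit. Parallel SRB (0.1%, TCA-fixed, 560 nm) total-protein staining gauges cytotoxicity.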

[6] = read-out: Transforming growth factor beta 1 (TGFb1), TGFB1 (gene 7040); assay: BSK_KF3CT_TGFb1: BioMAP Diversity Plus: KF3CT Assay for Transforming growth factor beta 1 (TGFb1) Biomarker Activity (AID 2283072); conditions: primary human keratinocytes with fibroblasts; actives raise or lower the signal
Method in brief: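 Signal changes in either direction, relative to DMSO, define activity here. TGF-b1 is read by ELISA from a human keratinocyte-fibroblast co-culture 24 h post-dose.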

[7] = read-out: C-C motif chemokine 2 (Homo sapiens) (UniProt P13500); assay: BSK_KF3CT_MCP1: BioMAP Diversity Plus: KF3CT Assay for Monocyte Chemoattractant Protein 1 (MCP1/CCL2) Biomarker Activity (AID 2283073); conditions: primary human keratinocytes with fibroblasts; actives raise or lower the signal
Method in brief: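 Human keratinocyte–foreskin fibroblast co-culture; MCP-1 measured by ELISA 24 h after dosing. Bidirectional fit vs DMSO; cytotoxicity tracked by SRB total protein in parallel cultures.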

[8] = read-out: Matrix Metallopeptidase 9 (MMP9), MMP9 (gene 4318); assay: BSK_KF3CT_MMP9: BioMAP Diversity Plus: KF3CT Assay for Matrix Metallopeptidase 9 (MMP9) Biomarker Activity (AID 2283074); conditions: primary human keratinocytes with fibroblasts; actives raise or lower the signal;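 for AC50: MMP9 protein level quantified by ELISA in the co-culture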
Method in brief: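 Human keratinocyte and foreskin fibroblast co-culture exposed to chemicals for 24 h; MMP9 biomarker measured by ELISA, bidirectional fitting relative to DMSO; cytotoxicity tracked by SRB total protein staining in parallel cultures.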

[9] = read-out: urokinase plasminogen activator (uPA), PLAU (gene 5328); assay: BSK_KF3CT_uPA: BioMAP Diversity Plus: KF3CT Assay for urokinase plasminogen activator (uPA) Biomarker Activity (AID 2283075); conditions: primary human keratinocytes with fibroblasts; actives raise or lower the signal
Method in brief: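 Primary human keratinocyte/foreskin fibroblast co-culture exposed to chemical; uPA measured by ELISA at 24 h. Bidirectional fit versus DMSO, with parallel SRB total-protein staining for cytotoxicity.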

[10] = read-out: CD40, CD40 (gene 958); assay: BSK_LPS_CD40: BioMAP Diversity Plus: LPS Assay for CD40 Biomarker Activity (AID 2283076); conditions: primary human HUVEC with PBMC; actives raise or lower the signal
Method in brief: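 HUVEC plus PBMC co-culture stimulated with LPS; CD40 quantified by ELISA 24 h after compound dosing. Fitting was bidirectional relative to DMSO. SRB staining of parallel cultures flagged overt cytotoxicity.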

[11] = read-out: E-selectin (Homo sapiens) (UniProt P16581); assay: BSK_LPS_Eselectin: BioMAP Diversity Plus: LPS Assay for Eselectin Biomarker Activity (AID 2283077); conditions: primary human HUVEC with PBMC; actives raise or lower the signal
Method in brief: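 Human umbilical vein endothelial cells co-cultured with PBMC under LPS stimulation; cell-surface E-selectin measured by ELISA 24 h after dosing. Change in either direction versus DMSO, with SRB total-protein staining in parallel cultures for cytotoxicity.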

[12] = read-out: Interleukin-8 (IL8), CXCL8 (gene 3576); assay: BSK_LPS_IL8: BioMAP Diversity Plus: LPS Assay for Interleukin-8 (IL8) Biomarker Activity (AID 2283078); conditions: primary human HUVEC with PBMC; actives raise or lower the signal
Method in brief: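 Human umbilical vein endothelial cells co-cultured with PBMC, LPS-stimulated, exposed to compound for 24 h. IL-8 quantified by ELISA; fitted in both directions against DMSO, with SRB total-protein staining of parallel cultures for cytotoxicity.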

[13] = BSK_LPS_SRB: Viability Assessment in the BioMAP Diversity Plus: LPS Assay (AID 2283079); conditions: primary human HUVEC with PBMC;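 note: total protein by sulforhodamine B absorbance as a cytotoxicity measure; measured one day after compound addition; fitted in both directions against DMSO so loss or gain of signal counts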
Method in brief: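 Co-culture of human umbilical vein endothelial cells and PBMC, read 24 h after dosing. Total protein by 0.1% SRB staining after 10% TCA fixation, absorbance at 560 nm; bidirectional fit against DMSO.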

[14] = read-out: Interleukin-1 alpha (IL1a), IL1A (gene 3552); assay: BSK_LPS_IL1a: BioMAP Diversity Plus: LPS Assay for Interleukin-1 alpha (IL1a) Biomarker Activity (AID 2283080); conditions: primary human HUVEC with PBMC; actives raise or lower the signal
Method in brief: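 Human umbilical vein endothelial cells co-cultured with PBMC and stimulated with LPS; IL-1a measured by ELISA 24 h after dosing. Bidirectional fitting against DMSO; cytotoxicity checked by SRB staining in parallel cultures.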

[15] = read-out: Monocyte Chemoattractant Protein-1 (MCP1), CCL2 (gene 6347); assay: BSK_LPS_MCP1: BioMAP Diversity Plus: LPS Assay for Monocyte Chemoattractant Protein-1 (MCP1) Biomarker Activity (AID 2283081); conditions: primary human HUVEC with PBMC; actives raise or lower the signal;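 for AC50: secreted MCP-1 protein quantified by ELISA in culture supernatant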
Method in brief: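 Human umbilical vein endothelial cells co-cultured with PBMC, LPS-stimulated; secreted MCP-1 measured by ELISA 24 h after compound addition. Bidirectional curve fitting against DMSO baseline; SRB total-protein staining in parallel cultures for cytotoxicity.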

[16] = BSK_LPS_PGE2: BioMAP Diversity Plus: LPS Assay for Prostaglandin E2 (PGE2) Biomarker Activity (AID 2283082); conditions: primary human HUVEC with PBMC; actives raise or lower the signal;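 for AC50: secreted prostaglandin E2 measured by ELISA in LPS-stimulated co-culture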
Method in brief: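 Endpoint derived from bidirectional curve fitting versus DMSO of ELISA-measured PGE2 in LPS-stimulated human primary vascular co-culture (HUVEC with PBMC) harvested at 24 h.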

[17] = read-out: Macrophage colony-stimulating factor (MCSF), CSF1 (gene 1435); assay: BSK_LPS_MCSF: BioMAP Diversity Plus: LPS Assay for Macrophage colony-stimulating factor (MCSF) Biomarker Activity (AID 2283083); conditions: primary human HUVEC with PBMC; actives raise or lower the signal
Method in brief: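 HUVEC–PBMC co-culture, M-CSF measured by ELISA 24 h after chemical dosing. Fitted in both directions relative to DMSO as negative control; overt cytotoxicity assessed by SRB total-protein staining in parallel cultures.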

[18] = read-out: Tissue Factor, F3 (gene 2152); assay: BSK_LPS_TissueFactor: BioMAP Diversity Plus: LPS Assay for Tissue Factor Biomarker Activity (AID 2283084); conditions: primary human HUVEC with PBMC; actives raise or lower the signal
Method in brief: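 Human umbilical vein endothelial cells co-cultured with PBMC were dosed with compound. Cell-surface CD142 was measured by ELISA 24 h later. Activity was fitted bidirectionally against DMSO, with SRB total-protein staining in parallel cultures for cytotoxicity.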

[19] = read-out: Tumor necrosis factor (Homo sapiens) (UniProt P01375); assay: BSK_LPS_TNFa: BioMAP Diversity Plus: LPS Assay for Tumour Necrosis Factor alpha (TNFa) Biomarker Activity (AID 2283085); conditions: primary human HUVEC with PBMC; actives raise or lower the signal;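 for AC50: TNFa protein level quantified by ELISA in the co-culture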
Method in brief: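 Primary human vascular co-culture of HUVEC and PBMC; TNFa ELISA 24 h after treatment, analysed as increase or decrease relative to DMSO control.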

[20] = read-out: Intercellular Adhesion Molecule 1 (ICAM1), ICAM1 (gene 3383); assay: BSK_KF3CT_ICAM1: BioMAP Diversity Plus: KF3CT Assay for Intercellular Adhesion Molecule 1 (ICAM1) Biomarker Activity (AID 2283067); conditions: primary human keratinocytes with fibroblasts; actives raise or lower the signal
Method in brief: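 Human keratinocyte–foreskin fibroblast co-culture was treated for 24 h. Cell-surface ICAM-1 was quantified by ELISA, fitted bidirectionally relative to DMSO. Cytotoxicity was checked in parallel cultures by SRB total-protein staining.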

Measured: AC50

Sequence of Tumor necrosis factor (Homo sapiens) (P01375 whole entry, looked up): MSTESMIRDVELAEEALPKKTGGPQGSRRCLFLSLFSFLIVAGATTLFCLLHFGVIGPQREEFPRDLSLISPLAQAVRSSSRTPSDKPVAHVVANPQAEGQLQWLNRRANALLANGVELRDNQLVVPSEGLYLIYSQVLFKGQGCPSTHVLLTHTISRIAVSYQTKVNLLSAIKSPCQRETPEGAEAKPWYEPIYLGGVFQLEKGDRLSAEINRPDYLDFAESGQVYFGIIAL
Sequence of E-selectin (Homo sapiens) (P16581 whole entry, looked up): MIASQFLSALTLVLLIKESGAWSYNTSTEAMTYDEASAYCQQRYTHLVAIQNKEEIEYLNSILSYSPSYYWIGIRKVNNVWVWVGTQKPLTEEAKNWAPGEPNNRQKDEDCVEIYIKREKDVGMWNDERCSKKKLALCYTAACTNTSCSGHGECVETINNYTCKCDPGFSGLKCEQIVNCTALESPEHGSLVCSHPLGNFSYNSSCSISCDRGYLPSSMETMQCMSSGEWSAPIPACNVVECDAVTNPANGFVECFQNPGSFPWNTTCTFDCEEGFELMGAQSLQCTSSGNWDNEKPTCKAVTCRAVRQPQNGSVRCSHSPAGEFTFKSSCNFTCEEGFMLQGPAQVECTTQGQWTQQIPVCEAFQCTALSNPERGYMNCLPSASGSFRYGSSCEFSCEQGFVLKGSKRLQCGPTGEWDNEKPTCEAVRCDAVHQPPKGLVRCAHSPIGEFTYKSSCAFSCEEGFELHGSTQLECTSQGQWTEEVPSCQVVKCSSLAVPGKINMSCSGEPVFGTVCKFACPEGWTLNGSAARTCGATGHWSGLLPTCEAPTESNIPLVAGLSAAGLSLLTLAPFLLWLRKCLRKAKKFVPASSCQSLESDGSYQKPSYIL

CC(O)CN(CCN(CC(C)O)CC(C)O)CC(C)O (stereo unspecified)
not listed: [20]
inactive: all other assays above

O=C(O)c1cccc(N(Cc2cccnc2)c2ccc(OC(F)F)c(OC(F)F)c2)c1
active: [1] 1.26 µM | [11] 11 µM | [15] 10.7 µM | [16] 12.2 µM | [18] 9.14 µM | [19] 1.95 µM
not listed: [12] | [14]
inactive: all other assays above

CC(C)CC(C)(O)C#CC(C)(O)CC(C)C (stereo unspecified)
not listed: [7] | [12] | [16]
inactive: all other assays above

COc1cccc(-c2ccc(/C=C\CN3CCCCCC3)cc2Cl)c1
inactive: [11] | [15] | [17] | [18] | [19]
active: [1] 25.3 µM | [20] 28.4 µM | [2] 29.7 µM | [3] 30.6 µM | [4] 29 µM | [5] 33.2 µM | [6] 33.3 µM | [7] 28.5 µM | [8] 28 µM | [9] 33.5 µM | [10] 28.6 µM | [13] 26.8 µM
